Compounds without any hit were thinned out: in the full panel of roughly 79,000, 15% have a hit. Calls of active or inactive are those of the source. Cut-off read from the data, not from the text of the source: active = growth inhibition above about 70%; inactive = the rest. Where a SMILES comes first, the peptide text is derived from it. [ ]: non-standard residue; d: D form. ξ: configuration not given here. ξV = CC(C)C(N)C(=O)O
Assays:
[1] = NCI Yeast Anticancer Drug Screen. Data for the rad50 strain (AID 155);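 note: 0% = growth of vehicle-only cultures of the same strain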; conditions: S. cerevisiae rad50 strain growth inhibition; at 50.0 µM; hits give high values
How it was run: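 DNA repair mutant yeast, compound exposure, growth read-out; inhibition is taken relative to vehicle.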

[2] = NCI Yeast Anticancer Drug Screen. Data for the mec2-1 strain (AID 157); conditions: S. cerevisiae mec2-1 strain, at 50.0 µM, hits give high values
How it was run: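 Cells of the genetically defined mec2-1 yeast strain are incubated with test compound. Inhibition of growth is calculated against vehicle-treated controls.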

[3] = NCI Yeast Anticancer Drug Screen. Data for the sgs1 mgt1 strain (AID 161);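 note: 0% = growth of cultures given vehicle only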; conditions: S. cerevisiae sgs1 mgt1 strain, at 50.0 µM, hits give high values
How it was run: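 Genetically altered yeast, compound exposure, growth inhibition relative to vehicle.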

[4] = NCI Yeast Anticancer Drug Screen. Data for the cln2 rad14 strain (AID 165);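 note: 0% = growth equal to vehicle treated cultures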; conditions: S. cerevisiae cln2 rad14 strain, at 50.0 µM, hits give high values
How it was run: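 The screen exposed genetically defined yeast (cln2 rad14) to test compounds and scored growth inhibition relative to vehicle-treated controls.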

[5] = NCI Yeast Anticancer Drug Screen. Data for the bub3 strain (AID 167); conditions: S. cerevisiae bub3 mutant strain, at 50.0 µM, hits give high values
How it was run: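 In this screen, a yeast mutant lacking normal mitotic checkpoint function is challenged with compound. Relative growth versus vehicle gives the inhibition value.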

[6] = NCI Yeast Anticancer Drug Screen. Data for the mlh1 rad18 strain (AID 175); conditions: S. cerevisiae mlh1 rad18 strain growth inhibition; at 50.0 µM; hits give high values
How it was run: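 Compound-treated yeast growth, normalised to vehicle controls. Strain bears defined DNA repair mutations.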

Measured: growth inhibition

CSc1ncc(Br)c(Sc2nccn2C)n1
inactive: [1] 11.4% | [2] 7.3% | [3] 14.3% | [4] 4.7% | [5] -12% | [6] 2.85%

COC(=O)O[C@H]1CC[C@@]2(C)C(=CC[C@H]3[C@@H]4CC[C@H]([C@H](C)CCCC(C)C)[C@@]4(C)CC[C@@H]32)C1
inactive: [1] -21.6% | [2] -29.8% | [3] -5.6% | [4] 6.75% | [5] -11.8% | [6] -5.3%

OCC1CCCCCCC1
inactive: [1] -4.25% | [2] -19.7% | [3] -3.15% | [4] 18.4% | [5] -3.65% | [6] -10.4%

CCCOc1cc2c(cc1C(C)c1ccc(OCC)cc1)OCO2 (stereo not given)
inactive: [1] 36% | [2] -25.8% | [3] -9.3% | [4] 0.9% | [5] -26.8% | [6] -49.8%

CCCCn1cnc2c(SCCNC(=O)N(C)N=O)ncnc21
inactive: [1] 6.3% | [2] -8.25% | [3] 10.3% | [4] -45.3% | [5] 3.5% | [6] -2.05%

COc1cc2c(cc1OC)C1CCN3C(=O)CCC3[N+]1(C)CC2 (stereo not given)
inactive: [1] 46.6% | [2] -1.05% | [3] 28.9% | [4] -4.3% | [5] 3.2% | [6] 8.7%

C1=C(N2CCOCC2)/C(=C2\SC(=Nc3ccccc3)C(=Nc3ccccc3)N2c2ccccc2)CC1
inactive: [1] -5.8% | [2] -5.4% | [3] -7.65% | [4] 14.3% | [5] -5.35% | [6] -28.6%

O=c1ccc2c(O)cc(O)cc2o1
inactive: [1] -8.9% | [2] -5.9% | [3] -13.7% | [4] 5.05% | [5] 8.35% | [6] -8.5%

CCCCCC(CCCCC)=C(C#N)C(=O)OCC
inactive: [1] -6.15% | [2] 21.1% | [3] 7.55% | [4] -19.4% | [5] 19.9% | [6] 25.8%

COC1OCCCO1
inactive: [1] -12.6% | [2] 11.6% | [3] -6.45% | [4] -6.75% | [5] -0.1% | [6] -12.5%

COc1ccc(/C=C2\N=C(c3cc(OC)c(OC)c(OC)c3)OC2=O)cc1
inactive: [1] 20.2% | [2] 13.1% | [3] 18.6% | [4] 24.6% | [5] 22.1% | [6] 7.5%

COc1ccc2c(=O)cc(-c3ccncc3)oc2c1OC
inactive: [1] 40.2% | [2] 7.8% | [3] -4.05% | [4] 2.3% | [5] -47% | [6] 31.2%

CCOC(=O)c1ccc(N=C(N)N)cc1
inactive: [1] 23% | [2] 9.85% | [3] 19.8% | [4] 11% | [5] 17.2% | [6] 19.6%

COc1c(CC=C(C)C)c(O)c(C(CC(C)C)c2c(O)c(CC=C(C)C)c(O)c(C(C)=O)c2O)c(O)c1C(C)=O (stereo not given)
inactive: [1] 32.9% | [2] 41.5% | [3] 34% | [4] 41.3% | [5] 38.5% | [6] 31.1%

CC(C)C(N)C(=O)NCC(=O)NCC(=O)O (stereo not drawn) (H-[ξV]-Gly-Gly-OH)
inactive: [1] -9.4% | [2] -22.2% | [3] -20.4% | [4] -8.15% | [5] -28.8% | [6] -23.4%

CCCCc1ccc(Nc2c(C(=O)OCC)cnc3cc4c(cc23)OCO4)cc1
inactive: [1] 4.6% | [2] -12.4% | [3] -15.2% | [4] 8.5% | [5] 3.95% | [6] -17.4%

CSCSCC(CO)NC(=O)/C=C\c1ccccc1 (stereo not given)
inactive: [1] -0.7% | [2] -4.05% | [3] 7.15% | [4] -21.7% | [5] 4% | [6] 3.5%

COC1=CC(=O)c2ccccc2C1(CCC=C(C)C)C1=NC(C)(C)CO1 (stereo not given)
inactive: [1] -27% | [2] -11.6% | [3] 7.75% | [4] 5.65% | [5] -8.6% | [6] -11.6%

O=[N+]([O-])c1ccc2[nH]c(=S)n(/C=C(/c3ccccc3)S(=O)Cc3ccccc3)c2c1 (stereo not given)
inactive: [1] -2.45% | [2] -22.6% | [3] -18.7% | [4] -3.15% | [5] -12% | [6] -5.15%

CN1C(=O)N(c2ccccc2)C2(CCN(CC3COc4ccccc4O3)CC2)C1=O (stereo not given)
inactive: [1] 4.05% | [2] -4.45% | [3] 21.6% | [4] 4.7% | [5] -6.9% | [6] 8.75%

CC(OS(C)(=O)=O)C(C)OS(C)(=O)=O (stereo not given)
inactive: [1] 2.4% | [2] -9.35% | [3] -11.7% | [4] -10.4% | [5] 0.95% | [6] -19.6%

CC(=O)N1C(Nc2ccccn2)CCN1c1ccccc1 (stereo not given)
inactive: [1] -30.9% | [2] -45.3% | [3] -21.4% | [4] 16.6% | [5] 7.9% | [6] -23.2%

NCc1ccc(Cl)cc1
inactive: [1] 8.65% | [2] -2.65% | [3] 11.4% | [4] 25.8% | [5] -2.2% | [6] 14.2%

O=C(O)c1ccccc1SC(Sc1ccccc1C(=O)O)c1ccc2c(c1)OCO2
inactive: [1] 11.3% | [2] -11.9% | [3] 2.85% | [4] -11.6% | [5] 33.6% | [6] 28%

OC1CN(c2ccccc2)CC(O)CN(c2ccccc2)C1 (stereo not given)
inactive: [1] -8.1% | [2] 2.35% | [3] 7.3% | [4] -11.8% | [5] -16.1% | [6] 6.2%

C1CSCC2(COC2)CSCCSCC2(COC2)CS1
inactive: [1] -23.1% | [2] -13.4% | [3] -18.9% | [4] -3.05% | [5] -7.35% | [6] -18.6%

CC(Oc1ccc(OCC2CCCCC2)cc1)C(=O)OCC(=O)c1ccc(-c2ccccc2)cc1 (stereo not given)
inactive: [1] -9.75% | [2] -7.4% | [3] -19.1% | [4] -3.15% | [5] -7.7% | [6] -11.3%

CN(C)Cc1cc(C(=O)/C=C/c2c(F)cccc2Cl)cc(CN(C)C)c1O
inactive: [1] 1.7% | [2] 21.4% | [3] 2.35% | [4] 1.05% | [5] -13.8% | [6] 7.35%

COC(C(=O)C(O)C(C)O)C1CC2C=C3C=C(OC4CC(OC5CC(O)C(OC)C(C)O5)C(OC(C)=O)C(C)O4)C(C)C(=O)C3=C(O)C2=C(O)C1OC1CC(OC2CC(OC3CC(C)(O)C(OC(=O)C(C)C)C(C)O3)C(O)C(C)O2)C(O)C(C)O1 (stereo not given)
inactive: [1] 51% | [2] 50.7% | [3] 38.5% | [5] 26.4% | [6] 45.8%
active: [4] 81.9%

CCN1C(=O)/C(=C\c2ccccc2)N=C1C
inactive: [1] 2.45% | [2] -7.35% | [3] 5.55% | [4] -58% | [5] -12.8% | [6] -42%

CC1(C#N)N(C(=O)c2ccccc2)c2ccccc2N1C(=O)c1ccccc1
inactive: [1] 18.6% | [2] 50.2% | [3] 46.2% | [4] 27.2% | [5] 36% | [6] 24.9%

Cc1c(Cc2ccccc2)c(N2CCOCC2)n2c(nc3ccccc32)c1C#N
inactive: [1] 4.75% | [2] 5.25% | [3] 0.65% | [4] -4.55% | [5] -2.8% | [6] 5.65%

CCOC(CN(C)C(=S)Nc1cccc2ccccc12)OCC
inactive: [1] -27.1% | [2] -30.1% | [3] -2.2% | [4] -6.45% | [5] -6.9% | [6] -13.2%

CC(=O)Nc1cc(Br)cc2c1-c1ccc(Br)cc1C2
inactive: [1] 36.7% | [2] 14.7% | [3] 16.2% | [4] 8.2% | [5] 5.3% | [6] 23.4%

CCCCCCCOC(=O)C(CC)CC
inactive: [1] 6.8% | [2] -6.45% | [3] 5.45% | [4] 2.85% | [5] 2.65% | [6] 6.45%

C/C(=N\NC(=O)C(N)=O)c1c(O)cc(C)oc1=O
inactive: [1] -29.1% | [2] 5.2% | [3] 11.6% | [4] -23.1% | [5] 1.8% | [6] 15.7%

O=C(O)CS(=O)(=O)c1nc2ccccc2[nH]1
inactive: [1] -27.3% | [2] 20.6% | [3] -7.75% | [4] -57.6% | [5] 10.8% | [6] -14.8%

N=C(N)n1ncc(Cl)c(Cl)c1=O
inactive: [1] 30.8% | [2] 36.2% | [3] 33.9% | [4] 30.4% | [5] 38.9% | [6] 41.5%

CN(C)C(=S)/N=C(\N)N(C)C
inactive: [1] 4.2% | [2] -8.55% | [3] -3.8% | [4] -0.45% | [5] 1.7% | [6] 15.6%

CCCOc1ccc(/C=C\c2cc(OC)c(OC)c(OC)c2)cc1
inactive: [1] 0.85% | [2] 3.9% | [3] -2.05% | [4] 3.4% | [5] 10.1% | [6] 43.5%

From PubChem BioAssay (NCI)
